Compound activity from PubChem BioAssay.
Hits are enriched below; roughly 1.6% of the tested compounds scored in any of these assays.
ATG4B inhibitor – inhibitors of human ATG4B cysteine protease | Q9Y4P1 | ATG4B cleavage of LC3-PLA2, NBD-HPC fluorescence, 1 h | inhibition, % at 8.33 µM | 0.51% of 340,000 active | AID 504462; in the data active means inhibition above about 40%
GRK2 inh – blocks RNA aptamer binding to human GRK2 | bead flow cytometry, FAM-aptamer displacement from GRK2 | inhibition of aptamer binding, % at 10 µM | 0.59% of 330,000 active;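 active means inhibition of aptamer binding above 40%, roughly 3 SD of noise, on plates passing a quality check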;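 further: median bead fluorescence of bound FAM aptamer so fluorescent compounds give negative values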
Efflux pump inh – antifungal efflux pump inhibition, Nile Red retention; S. cerevisiae Candida pump triplex; inhibition, % at 10 µM; 0.44% of 330,000 active; AID 485275;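 active means plate passing quality check with inhibition over a set limit, or well fluorescence over plate mean plus 4 SD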;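 further: Nile Red retained in pooled yeast measured as flow cytometry median fluorescence; 0% = buffer negative control and 100% = Enniatin B positive control; higher means more Nile Red kept so more efflux inhibition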
Yeast superoxide – lowers age-related superoxide in aged yeast cells; S. cerevisiae aged cells, superoxide DHE fluorescence; active compounds read low; superoxide response (% of plate mean), % at 10 µM; 0.18% of 330,000 active; AID 2690;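 active means superoxide response under a set limit, about three screen SD below normal, cut at about 65% in these data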;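 further: yeast aged for seven days with compound at 30 °C before DHE staining; 100% = average MFI of all compound-treated wells on the plate with controls excluded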
ATG4B confirm – confirmation of human ATG4B inhibitors. AID 504757. 92% of 320 active. ATG4B protease fluorescent substrate cleavage assay. inhibition, % at 8.33 µM. shares compounds with ATG4B inhibitor; in the data active means inhibition above about 39%
PLA2 counter – inhibits human PLA2, flagging false ATG4B inhibitors; shares compounds with ATG4B inhibitor; purified PLA2, NBD-C6-HPC fluorescence, 45 min; inhibition, % at 8.33 µM; 66% of 1,600 active; AID 588402; in the data active means inhibition above about 50%
Target sequence (P04054 whole entry, looked up): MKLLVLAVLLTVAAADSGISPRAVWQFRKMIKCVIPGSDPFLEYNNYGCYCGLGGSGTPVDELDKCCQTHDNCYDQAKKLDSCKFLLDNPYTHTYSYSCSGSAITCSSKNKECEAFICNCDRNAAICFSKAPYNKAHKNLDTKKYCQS
* hit, by the source's call; . = no result given.

SMILES	ATG4B inhibitor	GRK2 inh	Efflux pump inh	Yeast superoxide	PLA2 counter	others
CC(=O)Oc1ccc(N2C(=O)c3cccc4c([N+](=O)[O-])ccc(c34)C2=O)cc1	1	0	1	98	.
O=C(O)C(Cc1ccccc1)N1C(=O)/C(=C/c2ccccc2)SC1=S (configuration not stated)	18	0	0	97	.
O=C(CCCN1C(=O)/C(=C/c2ccccc2Cl)SC1=S)NNC(=O)c1ccccc1	50*	0	0	101	31	ATG4B confirm=55*
CC(C)Cn1nc(C(=O)Nc2cccc(C(=O)NC3CC3)c2)c2ccccc2c1=O	-5	0	0	119	.
Cc1c(Cl)cccc1NC(=S)NCc1ccc(Cl)cc1	70*	0	0	104	81*
CCN(CC)C(=O)CCc1nc2sc3c(c2c(=O)[nH]1)CCCC3	4	1	0	104	.
CCOC(=O)CCCNC(=O)CSc1nc2ccc(OCC)cc2[nH]1	-9	0	0	102	.
COc1ccc(-c2ccc(C#N)c(SCC(=O)Nc3sc4c(c3C#N)CCC4)n2)cc1OC	73*	2	0	103	-4	ATG4B confirm=84*
CC1=C(C(=O)OCCCCCl)C(c2cc3c(cc2Br)OCO3)NC(=O)N1 (configuration not stated)	-8	1	0	94	.
O=C(CSc1n[nH]c(-c2ccco2)n1)Nc1ccccc1	-7	4	0	97	.
COc1ccc(NS(=O)(=O)c2ccc3c(c2)[C@H]2C=CC[C@H]2[C@@H](c2ccc(C(=O)O)cc2)N3)cc1	78*	4	0	90	48	ATG4B confirm=31
Cc1ccc(S(=O)(=O)N2CCC(c3nc4c(nnn4Cc4ccccc4)c(=O)[nH]3)CC2)cc1	-10	2	1	89	.
Cc1ccc2nc3n(c(=O)c2c1)-c1ccccc1C(=O)NC3Cc1ccc(O)cc1 (configuration not stated)	.	5	0	84	.
Nc1ccc(S(N)(=O)=O)cc1	9	0	0	97	.
Cc1c(Cl)c([N+](=O)[O-])nn1CCCC(=O)Nc1cccc(Cl)c1Cl	60*	5	0	80	67*
COc1cccc(C(=O)N2CCC(n3nccc3NC(=O)C(OC)c3ccccc3)CC2)c1 (configuration not stated)	9	0	0	97	.
O=C(O)c1cc2c(cc1NC(=O)c1ccccc1OC(F)F)OCCCO2	44*	0	0	118	42	ATG4B confirm=58*
O=C(Nc1cccnc1Cl)c1ccc2c(Cl)c3c(nc2c1)CCC3	6	.	.	.	.
C=CC#CC[N+]1(CC#Cc2ccccc2)CCOCC1	70*	.	.	.	-3	ATG4B confirm=46*
Cc1ccc(CN(c2ccc(C(=O)N3CCc4ccccc4C3)cc2)S(C)(=O)=O)cc1	56*	0	0	128	60*
O=C(COC(=O)c1ccccc1Nc1ccccc1)c1ccccc1	53*	0	0	116	52*
CN(c1nc2nonc2nc1NC1CC1)C1CCOC1 (configuration not stated)	6	1	0	96	.
CCc1nc(N2CCN(Cc3ccc4c(c3)OCO4)CC2)c2oc3ccccc3c2n1	49*	0	0	114	70*
O=C(CCCn1c(=S)[nH]c2cc3c(cc2c1=O)OCO3)N1CCc2ccccc2C1	60*	1	0	94	63*
N#Cc1ccccc1NC(=O)c1ccc2c(Cl)c3c(nc2c1)CCCC3	48*	5	0	102	49
COC(=O)C1=C(C)N(Cc2cccnc2)C(=O)/C1=C\c1sccc1C	42*	0	0	102	54*
O=C(O)c1cccc2c(-c3ccccc3)c(-c3ccccc3)[nH]c12	69*	2	0	129	75*
